SRC3 inh – inhibits human SRC3 coactivator | Q9Y6Q9 | HEK293 GAL4-SRC3 luciferase reporter, luminescence | inhibition, % at 3.6 µM | 360,000 compounds, 0.17% hits;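 active = inhibition above a per-campaign cutoff, the mean of all compounds plus 3 SD, cut at about 60% in these data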;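 also: 0% = DMSO-treated cells and 100% = gossypol-treated cells at 36 µM; higher means less SRC3-driven luciferase light from the GAL4 reporter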
Gli-Sufu antag – blocks Gli-Sufu signaling in a luciferase reporter. Sufu-KO-LIGHT fibroblasts, Gli luciferase reporter luminescence. inhibition, % at 5 µM. 340,000 compounds, 0.74% hits;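 active = inhibition above about 55%, limit read from the data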;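 also: 0% = DMSO-treated cells and 100% = wells with medium but no cells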
NCOA1 inh – inhibits human SRC1 coactivator | Q15788 | HEK293 GAL4-SRC1 luciferase reporter, luminescence | inhibition, % at 3.6 µM | 360,000 compounds, 0.12% hits;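 active = inhibition above the campaign mean plus 3 SD, with each screening campaign given its own cutoff, cut at about 60% in these data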;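 also: 0% = DMSO treated cells and 100% = gossypol at 36 µM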
LRH-1 inv ag – NR5A2 inverse agonism in reporter assay; O00482; HEK293T StAR-luciferase reporter, LRH-1 transfected, 24 h; inhibition, % at 3.6 µM; 360,000 compounds, 0.13% hits; AID 602396;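 active = inhibition above the mean inhibition of all tested compounds plus 3 SD, cut at about 73% in these data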;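 also: 0% = DMSO wells and 100% = reporter-only cells lacking LRH-1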
Target sequence (O00482 whole entry, looked up): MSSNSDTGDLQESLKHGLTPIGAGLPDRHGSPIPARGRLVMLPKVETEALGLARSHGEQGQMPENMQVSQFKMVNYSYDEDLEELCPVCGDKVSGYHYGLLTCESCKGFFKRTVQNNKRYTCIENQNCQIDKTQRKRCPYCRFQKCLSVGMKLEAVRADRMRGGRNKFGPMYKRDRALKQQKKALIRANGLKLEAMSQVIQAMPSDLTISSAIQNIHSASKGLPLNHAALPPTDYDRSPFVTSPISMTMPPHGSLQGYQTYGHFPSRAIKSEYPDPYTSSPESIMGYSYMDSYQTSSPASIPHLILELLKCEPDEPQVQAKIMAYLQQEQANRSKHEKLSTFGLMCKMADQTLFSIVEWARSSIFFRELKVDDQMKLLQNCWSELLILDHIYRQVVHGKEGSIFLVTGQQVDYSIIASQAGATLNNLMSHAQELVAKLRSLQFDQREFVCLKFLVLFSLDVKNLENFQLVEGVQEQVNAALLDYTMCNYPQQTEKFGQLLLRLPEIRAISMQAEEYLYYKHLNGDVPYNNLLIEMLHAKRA
NCOA2 inhibitor – human SRC2 (NCOA2) inhibition; Q15596; HEK293 GAL4-SRC2 luciferase reporter, luminescence; inhibition, % at 9 µM; 370,000 compounds, 0.17% hits;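 active = inhibition above the mean inhibition of all tested compounds plus 3 SD, set per campaign, cut at about 52% in these data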;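 also: 0% = DMSO treated cells and 100% = cells given Gossypol at 36 µM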
Gli antag conf – confirmation of Gli-SUFU pathway antagonists | shares compounds with Gli-Sufu antag | Sufu-KO-LIGHT cells, Gli luciferase reporter, luminescence | inhibition, % at 5 µM | 2,500 compounds, 40% hits | AID 602428;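 active = mean inhibition at 5 µM reaching about 45%, limit read from the data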;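 also: plate controls were DMSO-treated cells for no effect and wells lacking cells for full effect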
SufuKO cytotox – cytotoxicity counter-screen for Gli-SUFU antagonists; shares compounds with Gli-Sufu antag; Sufu-KO-LIGHT cells cytotoxicity, ATP luminescence; cytotoxicity, % at 5 µM; 2,500 compounds, 32% hits;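 active = mean cytotoxicity at 5 µM above about 25%, limit read from the data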;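 also: cells exposed to compound overnight for roughly 16 to 18 hours; plate controls were DMSO wells with cells for no effect and medium without cells for full effect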
Wnt3a counter – inhibits Wnt3a reporter, counter-screen for Gli-SUFU antagonists; shares compounds with Gli-Sufu antag; Wnt-LIGHT cells, Wnt3a-driven luciferase reporter, luminescence; inhibition, % at 6.25 µM; 2,500 compounds, 20% hits; AID 651995;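 active = mean inhibition above about 25%, limit read from the data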
* hit, by the source's call; . = not tested or not shown. Hits are enriched below; roughly 0.83% of the tested compounds scored in any of these assays.

SMILES	SRC3 inh	Gli-Sufu antag	NCOA1 inh	LRH-1 inv ag	NCOA2 inhibitor	Gli antag conf	SufuKO cytotox	Wnt3a counter
CCCOc1ccccc1C1CC(=O)Nc2cc3c(cc21)OCCO3 (stereo not drawn)	18	66*	6	9	.	65*	60*	-10
CCn1c(/C=C/N(C)c2ccccc2)[n+](CC)c2ccc(Cl)cc21	24	85*	3	0	-9	89*	36*	42*
N=c1c(-c2nc3ccccc3[nH]2)cc(C(=O)c2ccco2)nn1-c1ccccc1	0	62*	-5	4	-1	35	6	-118
COc1ccc(CN2CCC(C(=O)Nc3ccc(Oc4cccnc4)cc3)CC2)c(C)c1C	17	60*	12	24	-14	38	4	2
CC1=C2NC(N)=[N+](Cc3ccc4c(c3)OCO4)CC2n2c(=O)n(-c3ccccc3)c(=O)n2C1 (stereo not drawn)	.	.	.	.	6	.	.	.
Nc1ccc(-c2cc3ccccc3oc2=O)cc1	65*	61*	42	56	85*	72*	9	103*
CCc1ccc(-c2cc(C)no2)cc1S(=O)(=O)NCCN1CCC(C)CC1	-7	-7	-18	-3	-30	.	.	.
CCCCCn1c(CN2CCN(c3cc(Cl)ccc3C)CC2)nc2c1c(=O)[nH]c(=O)n2C	7	54	11	14	3	26	23	-29
O=C(N/N=C/c1ccc(O)cc1)c1[nH]c2ccc(Br)cc2c1-c1ccccc1	12	63*	7	35	38	63*	72*	17
O=C(Cc1ccc(F)cc1)NCCS(=O)(=O)N1CCN(c2ccccc2)CC1	5	97*	7	-9	6	10	8	-56
Cc1ccc2c(c1)C(CS(=O)(=O)NC1CCCC1)NC2 (stereo not drawn)	.	.	.	.	-14	.	.	.
OC(CSc1ccccc1)CN1CCN(c2cccc(Cl)c2)CC1 (stereo not drawn)	-12	50	-13	16	-13	23	4	-37
CN(C)S(=O)(=O)NCCNc1ccc(C(F)(F)F)cc1[N+](=O)[O-]	6	98*	1	-4	-55	3	22	-86
COc1ccc(-n2cc(-c3ccc(OC(F)F)cc3)[n+]3c2CCCCC3)cc1	22	81*	15	22	15	83*	33*	9
CC(=O)c1sc(NC(=O)C=C(C)C)nc1C	-36	-4	-32	-24	-46	.	.	.
CC(C)(C)c1ccc(Cn2cnc(-c3ccc([N+](=O)[O-])cc3)c2)cc1	-44	-20	-49	-64	-57	.	.	.
CCCCNCCCOc1ccc(C)cc1Br	25	67*	-4	9	-10	25	10	-21
CCCC/C=C1/[C@H](c2ccc(Cl)cc2)N(Cc2ccc3c(c2)OCO3)C2=N[C@H](c3ccccc3)CC(=O)N21	.	.	.	.	23	.	.	.
Cc1sc2nc(C3CC3)nc(SCC(=O)N3CCc4ccccc4C3)c2c1C	-2	25	6	7	14	.	.	.
O=c1c2c(n3nnnc3n1Cc1ccccc1)-c1ccccc1CC21CCCC1	-33	9	-24	-11	4	.	.	.
COc1cccc(NC(=O)CSc2nnc(-c3cc(C)n(-c4ccccc4)c3C)o2)c1	49	53	43	59	40	69*	10	76*
Cc1ccc(Cn2cc(CN(C3CC3)S(=O)(=O)c3ccccc3Br)nn2)cc1	.	.	.	.	3	.	.	.
C(=N/N1CCN(c2ccccc2)CC1)/c1ccco1	.	.	.	.	-37	.	.	.
Cc1csc(=Nc2cccnc2)n1Cc1ccco1	12	55*	-10	4	5	4	0	-22
CCCN1CCS(=O)(=O)N(Cc2cn(Cc3ccc(OC)cc3)nn2)C(C(=O)OC)C1 (stereo not drawn)	.	.	.	.	-3	.	.	.
COc1cccc(OC)c1/C(O)=C(\C#N)c1nc2ccccc2[nH]1	-15	51	1	29	6	19	22	-7
CN(C)c1ccccc1C(=O)N1CCCC(C(=O)c2ccc3ccccc3c2)C1 (stereo not drawn)	21	61*	1	2	9	26	7	-20
